The values below come from PubChem BioAssay AID1851 (National Center for Advancing Translational Sciences (NCATS), 2009).

A word on the AC50: it is the concentration giving half of the maximal activity seen.

Screen size: about 16,000 compounds; about 5,700 (36%) were called active. About 24% were inconclusive and are not listed. The list shows a part of the results. Values without a mark were called inactive. Calls follow the shape of the dose curve; as a rule, active = well fitted curve in the direction sought with a large enough effect; inconclusive = small, poorly fitted or top-dose-only effect, or effect the other way; inactive = no such curve, though single readings can be large or run the other way.
% is scaled to controls: 0 for no effect and ±100 for the full control effect.

Cytochrome P450 1A2 (Homo sapiens), sequence (P05177 whole entry, looked up): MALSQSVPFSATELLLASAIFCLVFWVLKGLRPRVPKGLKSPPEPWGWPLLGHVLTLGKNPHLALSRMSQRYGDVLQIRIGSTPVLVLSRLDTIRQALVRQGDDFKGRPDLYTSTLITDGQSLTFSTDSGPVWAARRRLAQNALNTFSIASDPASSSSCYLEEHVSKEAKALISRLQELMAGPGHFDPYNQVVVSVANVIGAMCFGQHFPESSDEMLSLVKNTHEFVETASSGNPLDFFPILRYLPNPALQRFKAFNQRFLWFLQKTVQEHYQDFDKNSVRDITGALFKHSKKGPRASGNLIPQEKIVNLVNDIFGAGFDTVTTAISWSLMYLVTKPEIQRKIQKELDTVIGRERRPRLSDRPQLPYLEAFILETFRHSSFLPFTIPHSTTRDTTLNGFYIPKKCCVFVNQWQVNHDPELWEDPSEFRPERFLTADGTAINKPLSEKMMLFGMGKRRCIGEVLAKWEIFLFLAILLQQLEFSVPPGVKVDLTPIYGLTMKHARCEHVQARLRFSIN

This assay has as its target Cytochrome P450 1A2 (Homo sapiens) (UniProt P05177). Description: Cytochrome panel assay with activity outcomes. The following applies: recombinant CYP, pro-luciferin dealkylation, luminescence, p450-cyp1a2; series mostly up to 57.1 µM; activity, negative = inhibition: at the top concentration.
Consider `CNc1nc(-c2c(C)noc2C)nc2ccccc12`, for which the AC50 was 50.1 nM (active).
`CC1CCC(C(=O)NC(C(=O)N2CCC(N3CCCCC3)CC2)C(C)C)CC1` (stereo unspecified): the “activity, negative = inhibition” value was -23.1%.
As to `O=C(Nc1cccc(-c2cn3cccnc3n2)c1)c1ccco1`, the AC50 was 31.6 nM (active).
Turning to `COC(=O)N1CCC2(CCCN(Cc3ccc(C#N)cc3)C2)CC1`, the “activity, negative = inhibition” value is -17.3%.
With `Cc1ccc(OCC(=O)Nn2cnc3ccccc32)cc1`, the AC50 was 6310 nM (active).
Still for that read-out and setting: for `Cc1cccc(C)c1OC1(c2ccccc2)OC(=O)c2ccccc21` (stereo unspecified) the value was 20000 nM (active); for `COCCNc1nc(-c2ccccc2CN(C)C)nc2ccccc12`, 10000 nM (active).
For `Cc1nn2c([nH]c(=O)c3ccccc32)c1C=O`, the AC50 was 2510 nM (active).
For the molecule `COc1ccc2[nH]cc(CCNc3cc(-c4ccccc4C(F)(F)F)ncn3)c2c1`, the AC50 is 10000 nM (active).
In the case of `c1ccc2c(c1)nnn2CN1CCOCC1`, the activity, negative = inhibition was -8.08% [at 11.4 µM].
Regarding `C=C[C@@]1(C)CC(=O)[C@@]2(O)[C@@]3(C)[C@@H](O)CCC(C)(C)[C@@H]3[C@H](OC(=O)CCN(C)C)[C@H](OC(C)=O)[C@@]2(C)O1`, the “activity, negative = inhibition” value was 3.28%.
Same read-out and setting: for `Cc1cc(C)nc(SCCc2cccc[n+]2C)n1` the value was -18.6% [at 2.29 µM].
In the case of `COc1ccc(NC(=O)Cn2cccc2)c(OC)c1`, the half-maximal activity concentration (AC50) is 5010 nM (active).
Take `CCC(C)Nc1c([N+](=O)[O-])cc(C)cc1[N+](=O)[O-]` (stereo unspecified): the AC50 is 1780 nM (active).
Turning to `COc1ccccc1-c1nc(NCc2cccs2)c2ccccc2n1`, the AC50 was 631 nM (active).
With `O=C(CCCc1ccccc1)N1CCN(c2ccc([N+](=O)[O-])cc2)CC1`, the “activity, negative = inhibition” value is -22.5%.
On to `Cc1cc(O)c(/C=N/Nc2cccc(Cl)c2)c(=O)o1`, for which the AC50 was 2240 nM (active).
Regarding `COC(=O)c1ccc(NC(=O)c2cc3sccc3n2C)cc1`, the AC50 is 8910 nM (active).
On to `COc1cc(CC(=O)O)ccc1O`, for which the “activity, negative = inhibition” value is 0.616%.
In the case of `O=C(c1cnccn1)N1CCC2(CC1)CCN(c1ccccc1)CC2`, the “activity, negative = inhibition” value is -10.3%.
For the molecule `Cc1cccc(CCNc2nc3ccccc3n3nnnc23)c1`, the AC50 was 891 nM (active).
On the same count and under the same terms, in the case of `Cc1ccc(S(=O)(=O)N(CC(=O)N2CCN(c3ccc(F)cc3)CC2)C2CCCCC2)cc1` it was “inactive”.
Regarding `Cc1cc(C(F)(F)F)n2nc(-c3cnn(C)c3C(F)(F)F)c(Cl)c2n1`, the AC50 was 178 nM (active).
For the molecule `COc1ccc(C(=O)/C=C(/C)N(C)C)cc1`, the AC50 is 3550 nM (active).
`CC(=O)N1CCN(c2ccc(NC(=O)c3ccc(C)cc3)cc2)CC1`: the “activity, negative = inhibition” value was 0.154%.
Consider `Cc1ccccc1-c1cncnc1N(C)Cc1ccco1`, for which the AC50 was 15800 nM (active).
As to `O=C(CN(Cc1ccccc1Cl)C(=O)c1ccc(CN2CCOCC2)o1)NCC1CCCO1` (stereo unspecified), the “activity, negative = inhibition” value is 0.687%.
In the case of `CN(Cc1ccco1)c1ncncc1-c1cccnc1`, the AC50 is 5010 nM (active).
As to `CN(C)C(=O)c1ccc(-c2nc(Nc3ccccc3)c3ccccc3n2)cc1`, the concentration at half-maximal activity (AC50) was 398 nM (active).
Turning to `CCCCn1nnnc1SCC(=O)c1cc(Cl)ccc1OC`, the AC50 was 4470 nM (active).
Regarding `CCOC(=O)c1c(-c2cccc(C)c2)csc1NC(=O)c1c(-c2ccccc2)noc1C`, the “activity, negative = inhibition” value was 6.98%.
For the molecule `COCCN1C(=O)C(=O)/C(=C(/O)c2cccc(OC)c2)C1c1ccco1` (stereo unspecified), the “activity, negative = inhibition” value was -13.8%.
Still for that read-out and setting: in the case of `N=C(N)SCCc1ccc(CCSC(=N)N)cc1` it was -3.85%.
`COc1ccc(NC(C)=O)cc1NC(=O)CN1CCN(CC(=O)Nc2ccccc2Cl)CC1`: the “activity, negative = inhibition” value is -22.7%.
`Cc1noc(C)c1-c1nc(NC2CCNCC2)c2ccccc2n1`: the concentration at half-maximal activity (AC50) is 5010 nM (active).
Turning to `CC(Sc1nc(-c2ccccc2)cc(C(F)(F)F)n1)C(=O)N1CCCCC1` (stereo unspecified), the AC50 was 8910 nM (active).
Take `N#C/C(=C\c1cn[nH]c1-c1ccccc1)C(=O)NC1CCCCCC1`: the AC50 was 11200 nM (active).
On the same count and under the same terms, in the case of `CC(Sc1nnc(C(C)N(C)C)n1-c1ccc(Cl)cc1)C(=O)Nc1ccc2c(c1)OCO2` (stereo unspecified) it was 17800 nM (active).
With `O=C(CSc1nnc(-c2ccc(Cl)cc2Cl)n1C1CCCCC1)NC1CCS(=O)(=O)C1` (stereo unspecified), the “activity, negative = inhibition” value is 0.975%.
For `Cc1noc(C)c1C(=O)N1CCC[C@@]2(CCN(Cc3nccs3)C2)C1`, the “activity, negative = inhibition” value is -4.72%.
For `O=C(c1ccco1)N1CCC2(CC1)CCN(C(c1ccccc1)c1ccccc1)CC2`, the “activity, negative = inhibition” value is -6.96%.
Same read-out and setting: for `COC(=O)C/C=C\[C@@H](C)[C@@H](/C=N\OC[C@@H](O)[C@H]1O[C@H]2OC(C)(C)O[C@H]2[C@@H]1O)NS(=O)(=O)c1ccc(C)cc1` the value was 0.282% [at 11.4 µM].
With `Cc1ccc(C(=O)N2C3C=CC(C3)C2(C(F)(F)F)C(F)(F)F)cc1` (stereo unspecified), the “activity, negative = inhibition” value was -9.14%.
As to `COc1cc(/C=C\C(=O)N2CCC=CC2=O)cc(OC)c1OC`, the AC50 was 200 nM (active).
On to `Cc1ccc(-c2n[nH]c(=S)n2/N=C/c2cccn2C)cc1`, for which the half-maximal activity concentration (AC50) was 3550 nM (active).
On to `CSc1nc(N)c2ncn([C@@H]3O[C@@H](COP(=O)(O)OP(=O)(O)O)[C@@H](O)[C@H]3O)c2n1`, for which the “activity, negative = inhibition” value was -5.39%.
